Results from the supplement of paper PMC9262897, “Low-cost anti-mycobacterial drug discovery using engineered E. coli” (Nature Communications, 2022).
Where a name gives a salt, the structure may show the parent alone. ± gives the standard deviation of the averaged measurements.

system: E. coli TESEC Alr+ wild-type control; assay: growth (OD600 after 10 h); higher = more growth (less inhibition); conditions: compound 0.1 mM; raw OD600 reference: median of DMSO wells 0.241, cell-free background 0.041
Description: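 TESEC Mtb Alr E. coli, or the Alr+ wild-type control, in 384-well plates with Prestwick library compounds at 0.1 mM and 1% DMSO, across arabinose induction levels of 1E3 to 1E7 nM. Growth is read as OD600 after 10 h at 37 °C in triplicate biological replicates.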

Point of comparison: CN(C)CCOC(c1ccc(Cl)cc1)c1ccccn1 (stereo not drawn) [Carbinoxamine maleate salt], growth 0.2081 ± 0.00038. Against it:
- CC1(C)O[C@@H]2C[C@H]3[C@@H]4C[C@H](F)C5=CC(=O)C=C[C@]5(C)[C@@]4(F)[C@@H](O)C[C@]3(C)[C@]2(C(=O)CO)O1 [Fluocinolone acetonide] — lower, 0.174 ± 0.0075
- O=C1CC[C@@H](C(=O)N2CSC[C@H]2C(=O)O)N1 [Pidotimod] — higher, 0.231 ± 0.0032
- Cc1cc(NS(=O)(=O)c2ccc(N)cc2)no1 [Sulfamethoxazole] — higher, 0.252 ± 0.0032
- CN(Cc1cnc2nc(N)nc(N)c2n1)c1ccc(C(=O)N[C@@H](CCC(=O)O)C(=O)O)cc1 (racemic) [Amethopterin (R,S)] — within error, 0.213 ± 0.01
- CN(C)CCCN1c2ccccc2CCc2ccc(Cl)cc21 [Clomipramine hydrochloride] — lower, 0.04137 ± 0.00021
- CN1CCN2c3ccccc3Cc3ccccc3C2C1 (stereo not drawn) [Mianserine hydrochloride] — lower, 0.179 ± 0.0089
- CCCN(CCC)C(=O)C(CCC(=O)O)NC(=O)c1ccccc1 (stereo not drawn) [Proglumide] — higher, 0.255 ± 0.0056
- CCCCOc1ccc(CC(=O)NO)cc1 [Bufexamac] — within error, 0.204 ± 0.0088
- CC(C)CC(=O)N[C@H](C(=O)N[C@H](C(=O)N[C@@H](CC(C)C)[C@@H](O)CC(=O)N[C@@H](C)C(=O)N[C@@H](CC(C)C)[C@@H](O)CC(=O)O)C(C)C)C(C)C [Pepstatin A] — higher, 0.226 ± 0.0077
- CO[C@@]1(NC(=O)C2SC(=C(C(N)=O)C(=O)O)S2)C(=O)N2C(C(=O)O)=C(CSc3nnnn3C)CS[C@@H]21 (stereo partly drawn) [Cefotetan] — lower, 0.03883 ± 0.00012
- CC[N+](CC)(CC)CCC(O)(c1ccccc1)C1CCCCC1 (stereo not drawn) [Tridihexethyl chloride] — within error, 0.2104 ± 0.0021
- O=C1c2ccccc2C(=O)C1c1ccccc1 [Phenindione] — higher, 0.243 ± 0.0053
- CC(C)NC(=N)NC(=N)Nc1ccc(Cl)cc1 [Proguanil hydrochloride] — higher, 0.216 ± 0.0044
- Cc1[nH]cnc1CN1CCc2c(c3ccccc3n2C)C1=O [Alosetron hydrochloride] — lower, 0.197 ± 0.0093
- O=c1cc(-c2ccc(O)c(O)c2)oc2cc(O)cc(O)c12 [Luteolin] — lower, 0.05467 ± 0.00021
- O=C1OC(CN2CCOCC2)CN1/N=C/c1ccc([N+](=O)[O-])o1 (stereo not drawn) [Furaltadone hydrochloride] — lower, 0.04157 ± 0.00012
- O=C(c1ccc(OCCN2CCCCC2)cc1)c1c(-c2ccc(O)cc2)sc2cc(O)ccc12 [Raloxifene hydrochloride] — lower, 0.0456 ± 0.0048
- CNS(=O)(=O)Cc1ccc2[nH]cc(CCN(C)C)c2c1 [Sumatriptan succinate] — higher, 0.226 ± 0.0042
- Cc1ccc(C)c(OCCCC(C)(C)C(=O)O)c1 [Gemfibrozil] — higher, 0.2143 ± 0.0012
- O=C(NCC(O)CO)c1c(I)c(C(=O)NCC(O)CO)c(I)c(N(CCO)C(=O)CO)c1I (stereo not drawn) [Ioversol] — higher, 0.257 ± 0.0068
- C=CCSCC1Nc2cc(Cl)c(S(N)(=O)=O)cc2S(=O)(=O)N1 (stereo not drawn) [Althiazide] — higher, 0.244 ± 0.006
- CC(=O)OCC(=O)[C@@]1(O)[C@H](C)C[C@H]2[C@@H]3CCC4=CC(=O)C=C[C@]4(C)[C@@]3(F)[C@@H](O)C[C@@]21C [Dexamethasone acetate] — lower, 0.167 ± 0.006
- CC(C)(C)NCC(O)c1ccc(O)c(CO)c1 (stereo not drawn) [Salbutamol] — higher, 0.241 ± 0.0029
- CC(C)NCC(O)c1cc(O)cc(O)c1 (stereo not drawn) [Metaproterenol sulfate, orciprenaline sulfate] — higher, 0.247 ± 0.0097
- CN(CCOc1ccc(NS(C)(=O)=O)cc1)CCc1ccc(NS(C)(=O)=O)cc1 [Dofetilide] — within error, 0.209 ± 0.0043
- N=c1nc(N2CCCCC2)cc(N)n1O [Minoxidil] — higher, 0.244 ± 0.0093
- Clc1ccccc1C(c1ccccc1)(c1ccccc1)n1ccnc1 [Clotrimazole] — lower, 0.03967 ± 0.00012
- CC(=O)Oc1ccccc1C(=O)Nc1ncc([N+](=O)[O-])s1 [Nitazoxanide] — lower, 0.0514 ± 0.01
- CCOc1ccccc1OC(c1ccccc1)C1CNCCO1 (stereo not drawn) [Reboxetine mesylate] — within error, 0.203 ± 0.0099
- NC(=O)c1cc[n+](CC2=C(C(=O)[O-])N3C(=O)[C@@H](NC(=O)[C@@H](c4ccccc4)S(=O)(=O)O)[C@H]3SC2)cc1 [Cefsulodin sodium salt] — higher, 0.257 ± 0.0041
- CC(C)(C)NC(=O)[C@@H]1C[C@@H]2CCCC[C@@H]2CN1C[C@@H](O)[C@H](Cc1ccccc1)NC(=O)[C@H](CC(N)=O)NC(=O)c1ccc2ccccc2n1 [Saquinavir mesylate] — lower, 0.072 ± 0.012
- CCCCOC(=O)c1ccc(O)cc1 [Butylparaben] — lower, 0.137 ± 0.0043
